697 NFkB inh = lowers PMA/ionomycin-induced NF-kB signal in 697 B cells; 697 B-cell NF-kB luciferase reporter, 16 h; inhibition, % at 4 µM; actives 0.33% (n = 330,000); in the data active = inhibition above about 35%
Gli-Sufu antag = Gli-Sufu pathway antagonism; Sufu-KO-LIGHT fibroblasts, Gli luciferase reporter luminescence; actives 0.74% (n = 340,000); inhibition, % at 5 µM;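 active = inhibition above about 55%, limit read from the data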;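 also: 0% = DMSO-treated cells and 100% = wells with medium but no cells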
Mdm2-MdmX inh = inhibitors of human Mdm2/MdmX interaction; O15151+Q00987; SaOS-2 split-luciferase Mdm2/MdmX complementation, luminescence; inhibition, % at 8 µM; actives 3% (n = 330,000); AID 485346;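 active = inhibition of at least 50% at 8 µM in the primary screen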
Target sequence (O15151 whole entry, looked up): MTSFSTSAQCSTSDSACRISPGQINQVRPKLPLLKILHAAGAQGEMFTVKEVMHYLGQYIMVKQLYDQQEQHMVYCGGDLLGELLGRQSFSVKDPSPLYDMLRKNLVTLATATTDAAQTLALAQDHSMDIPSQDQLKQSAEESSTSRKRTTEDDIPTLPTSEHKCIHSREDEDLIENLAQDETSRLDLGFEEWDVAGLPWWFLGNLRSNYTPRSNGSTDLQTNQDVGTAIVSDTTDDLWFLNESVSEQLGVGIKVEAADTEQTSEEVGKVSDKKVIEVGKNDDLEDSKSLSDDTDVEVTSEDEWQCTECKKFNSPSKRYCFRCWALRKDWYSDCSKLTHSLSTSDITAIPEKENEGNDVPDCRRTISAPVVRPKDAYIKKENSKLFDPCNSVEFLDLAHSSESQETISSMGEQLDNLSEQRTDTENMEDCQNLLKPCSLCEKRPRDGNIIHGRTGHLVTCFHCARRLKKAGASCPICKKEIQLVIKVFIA
Target sequence (Q00987 whole entry, looked up): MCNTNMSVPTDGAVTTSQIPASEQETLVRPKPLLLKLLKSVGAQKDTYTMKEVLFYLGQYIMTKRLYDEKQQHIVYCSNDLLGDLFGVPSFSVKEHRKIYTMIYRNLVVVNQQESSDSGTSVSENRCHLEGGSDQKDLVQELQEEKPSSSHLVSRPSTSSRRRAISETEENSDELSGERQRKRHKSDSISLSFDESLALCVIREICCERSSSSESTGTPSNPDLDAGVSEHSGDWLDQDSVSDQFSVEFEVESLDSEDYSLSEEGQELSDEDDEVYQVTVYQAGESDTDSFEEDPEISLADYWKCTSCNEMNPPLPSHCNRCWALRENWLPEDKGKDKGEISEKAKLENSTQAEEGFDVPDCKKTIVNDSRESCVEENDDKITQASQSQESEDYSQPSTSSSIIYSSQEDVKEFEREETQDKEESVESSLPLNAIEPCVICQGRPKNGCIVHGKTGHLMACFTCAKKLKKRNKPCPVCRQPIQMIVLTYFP
Jurkat NFkB inh = lowers PMA/ionomycin-induced NF-kB signal in Jurkat cells | PMA/ionomycin-induced NF-kB luciferase reporter, luminescence | actives 0.53% (n = 330,000) | AID 435003 | inhibition, % at 4 µM; in the data active = inhibition above about 50%
Beta cell apopt = beta cell apoptosis inhibition; INS-1E cytokine-induced death, ATP luminescence, 48 h; percent of positive-control rescue, neutral wells zero; protection from apoptosis, % (test concentration not listed); actives 0.8% (n = 300,000); AID 435005;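 active = Every replicate reaches about 75%, or at least half do and their mean reaches it too, limit read from the data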;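 also: 0% = cytokine-treated negative control wells and 100% = positive control rescue; higher means more ATP so stronger rescue from cytokine killing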
CSC inhib = cancer stem cell inhibition. AID 2717. cancer stem cell-like cells viability, luminescence. actives 1.1% (n = 300,000). inhibition, % at 7.5 µM; in the data active = inhibition above about 75%; tested in HMLE shEcad cells
Gli antag conf = confirmation of Gli-SUFU pathway antagonists; shares compounds with Gli-Sufu antag; actives 40% (n = 2,500); inhibition, % at 5 µM; AID 602428; Sufu-KO-LIGHT cells, Gli luciferase reporter, luminescence;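 active = mean inhibition at 5 µM reaching about 45%, limit read from the data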;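 also: plate controls were DMSO-treated cells for no effect and wells lacking cells for full effect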
Gli cytotox = cytotoxic in Gli-SUFU antagonist counter-screen; AID 651994; actives 32% (n = 2,500); Sufu-KO-LIGHT cells cytotoxicity, ATP luminescence; cytotoxicity, % at 5 µM; shares compounds with Gli-Sufu antag;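 active = mean cytotoxicity at 5 µM above about 25%, limit read from the data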;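 also: cells exposed to compound overnight for roughly 16 to 18 hours; plate controls were DMSO wells with cells for no effect and medium without cells for full effect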
Wnt3a cs = counter-screen for Gli-SUFU antagonists: Wnt3a reporter inhibition | shares compounds with Gli-Sufu antag | Wnt-LIGHT cells, Wnt3a-driven luciferase reporter, luminescence | inhibition, % at 6.25 µM | actives 20% (n = 2,500) | AID 651995;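 active = mean inhibition above about 25%, limit read from the data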
Numbers without * were called inactive; · = no result given. This is a sample that favours compounds with a hit; in the whole collection about 4.5% have one here.

SMILES | 697 NFkB inh | Gli-Sufu antag | Mdm2-MdmX inh | Jurkat NFkB inh | Beta cell apopt | CSC inhib | Gli antag conf | Gli cytotox | Wnt3a cs
O=[N+]([O-])c1cccc(-c2nnc(C34CC5CC(CC(C5)C3)C4)o2)c1 | -1 | 77* | -16 | -9 | -6 | -10 | 11 | 7 | -14
O=C(NCCc1ccc(F)cc1)c1ccc2c(=O)n3c(nc2c1)CCC3 | -21 | 96* | -26 | -32 | 4 | 7 | -8 | 14 | -114
O=C(O)Cn1cnc2c(OCc3ccccc3)ncnc21 | -7 | 18 | 19 | -5 | -5 | · | · | · | ·
CCOc1cc(N2CCOCC2)c(OCC)cc1NC(=O)c1ccccc1C | 15 | 4 | 5 | 7 | 1 | 8 | · | · | ·
NC(=S)N/N=C/c1ncc(C(F)(F)F)cc1Cl | -16 | 53 | 47 | -7 | 65 | 91* | 65* | 28* | 44*
C/C(CC(=O)NCc1ccccc1)=N\NC(=O)c1cnccn1 | 13 | 50 | -9 | 7 | 0 | -2 | 19 | 2 | 10
CCC(=O)Nc1ccc2c(c1)OCCO2 | -3 | 3 | -9 | 6 | 4 | -5 | · | · | ·
Cc1ccc(Cl)cc1N1CCN(Cc2nnnn2Cc2ccco2)CC1 | · | 23 | · | · | 3 | 18 | · | · | ·
CC(=O)c1cccc(NC(=O)c2cc(C(C)C)on2)c1 | -85 | -78 | -110 | -99 | -6 | -6 | · | · | ·
CC(C)NC(=O)C1CCN(C(=O)c2cc3sccc3n2Cc2ccc(F)cc2)CC1 | -16 | 61* | 35 | -1 | 26 | 8 | 40 | 11 | 8
CCN(CC)S(=O)(=O)c1cccc(NC(=O)CNc2cccc(S(=O)(=O)N3CCOCC3)c2)c1 | 29 | 63* | 26 | 49 | 56 | 3 | 69* | 25* | 29*
CC(=O)c1ccc(S(=O)(=O)N(C)CC(=O)NCc2ccco2)cc1 | -19 | -22 | 16 | -9 | -5 | -3 | · | · | ·
COc1ccc(C)cc1N1CC(C(=O)Nc2ccccc2C(=O)NC2CC2)CC1=O (stereo not given) | 14 | 6 | 29 | -4 | -2 | -9 | · | · | ·
CCCc1nnc(NC(=O)CCC(=O)NCc2ccccc2Cl)s1 | -10 | 55* | 10 | 2 | -5 | -5 | 9 | 15 | -14
COc1ccc(NC(=O)CN(Cc2ccco2)Cc2ccco2)cc1S(=O)(=O)N1CCCCC1 | 5 | 8 | 29 | -10 | 3 | -3 | · | · | ·
Cc1ccc(C)[n+](CC(=O)c2ccc(-c3ccccc3)cc2)c1 | -9 | 56* | -9 | 19 | 43 | 22 | 36 | 16 | -21
CCOC(=O)c1c(NC(=O)COc2cccc3c2CCN(C)C3=O)sc2c1CCC2 | -39 | 58* | 45 | 10 | 25 | 22 | 43 | 8 | 15
COc1ccc(CCNC(=O)COC(=O)c2sc(C)nc2C)cc1 | 8 | 3 | 26 | -14 | · | · | · | · | ·
COC(=O)Cc1[nH]n(-c2nc3ccccc3s2)c(=O)c1C(C)=Nc1ccc(Cl)cc1 | -3 | 86* | -22 | 12 | 7 | 69 | 93* | 18 | 104*
Cc1nc(CCNC(=O)CC2C(=O)NCCN2CC(C)C)nc2c1CCC2 (stereo not given) | -2 | -2 | -9 | -10 | 3 | 10 | · | · | ·
C(#Cc1ccccc1)C[N+]1(CC#Cc2cccc3ccccc23)CCCC1 | -15 | 82* | 48 | 24 | 77* | 15 | 83* | 19 | 4
O=S(=O)(c1cccc(F)c1)N1CCN(Cc2cc3c(cc2Br)OCCO3)CC1 | 0 | 4 | 9 | 4 | 4 | · | · | · | ·
CCC(C)OC(=O)C[N+](C)(C)CCOC1CC2CCC1(C)C2(C)C (stereo not given) | -9 | 73* | 21 | -1 | 19 | 30 | 71* | 36* | 9
COc1cccc(N=CNc2cccc(OC)c2)c1 | · | -15 | · | · | · | · | · | · | ·
